Drawing on ChEMBL document CHEMBL1961873, “Compounds: GSK PKIS; Assays: Nanosyn kinase panel” (2012), this text covers inhibition for 16 molecules.

Each structure is given as a SMILES string.

One may read the inhibition as the change of the read-out against control, counted positive when it falls.
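Also: enzyme tested as the CDK5/p35 complex, values are mean percent inhibition.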

The target in the assay is Cyclin-dependent kinase 5 (Homo sapiens) (UniProt Q00535). Particulars: at 0.1 µM.
Chain of Cyclin-dependent kinase 5 (Homo sapiens) (Q00535 whole entry, looked up): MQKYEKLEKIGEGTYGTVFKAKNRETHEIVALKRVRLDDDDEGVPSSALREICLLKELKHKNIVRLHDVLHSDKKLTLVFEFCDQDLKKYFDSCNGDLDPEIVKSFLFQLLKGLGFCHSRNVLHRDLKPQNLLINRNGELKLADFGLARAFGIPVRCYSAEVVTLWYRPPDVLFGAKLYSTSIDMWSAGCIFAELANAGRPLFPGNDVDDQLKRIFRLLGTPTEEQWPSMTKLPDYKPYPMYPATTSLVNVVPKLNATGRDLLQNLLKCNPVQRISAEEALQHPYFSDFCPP
In the case of `CN(c1ccc(NC(=O)Nc2c(Cl)cccc2Cl)cc1)c1ccnc(Nc2cccc(CS(C)(=O)=O)c2)n1`, the inhibition was 0.43%.

As for `CCS(=O)(=O)c1ccc(OC)c(Nc2ncc(-c3cccc(-c4ccccc4F)c3)o2)c1`, the inhibition was 0.5%. In the case of `CS(=O)(=O)CCNCc1ccc(-c2ccc3ncnc(Nc4ccc(OCc5ccccc5)c(Br)c4)c3c2)o1` it was -3.53%; in that of `N#Cc1ccc(Oc2nccc(-c3c(-c4ccc(F)cc4)ncn3C3CCNCC3)n2)cc1`, 0.41%; in that of `Fc1ccc(-c2ncn(C3CCNCC3)c2-c2ccnc(Oc3ccc4c(c3)OCO4)n2)cc1`, 0.16%. The result for `COc1cc(N2CCN(C(C)C)CC2)ccc1Nc1nc(Nc2ccc(F)cc2C(=O)NC[C@@H](O)CO)c2cc[nH]c2n1` reads -3.1%.

As for `O=C1NC(=O)C(c2cccc(Cl)c2)=C1Nc1ccc(Cl)c(C(=O)O)c1`, the inhibition is -0.04%.

As for `NC(=O)c1cc(-c2ccncc2)cc(-c2ccccc2)c1N`, the inhibition was 0.58%. Take `CS(=O)(=O)CCNCc1cc(-c2cc3c(Nc4ccc(OCc5cccc(F)c5)c(Cl)c4)ncnc3s2)cs1`: the inhibition was found to be 0.44%. As for `Cc1ccc(C(=O)NC2CCC2)cc1-c1ccc(C(=O)NCC2CC2)cc1`, the inhibition turned out to be 0.96%.

For `NC(=O)c1cc(-c2ccc(F)cc2)cc(-c2ccncc2)c1N`, the inhibition is -0.26%.

Take `O=C(Nc1n[nH]c2cc(-c3ccccc3)ccc12)C1CC1`: the inhibition was 1.28%. For the molecule `O=C(Nc1n[nH]c2nc(-c3ccc(O)cc3)c(Br)cc12)C1CC1`, the inhibition came to 14.7%.

For `C/C(Nc1ccc(S(N)(=O)=O)cc1)=C1/C(=O)Nc2ccccc21`, the inhibition came to 8.67%. As for `O=C1Nc2ccccc2/C1=C/Nc1ccc(-n2cncn2)cc1`, the inhibition is 3.62%.

As for `CCc1nccc2c1nc(-c1nonc1N)n2CC`, the inhibition is 1.21%.
